Several values for one entry are separate records, joined by “and”; a condition that tells them apart may be missing. Equal entries are not always repeated. Compounds without any hit were thinned out: in the full panel of roughly 83,000, 20% have a hit.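 Testing used 96-well plates and a 48-hour single-concentration exposure. Example: -40 means 40% of the starting cells died.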 Values without a mark were called inactive. Activity calls are given as the source filed them. The calls were made as follows: active = growth percent below 10; inactive = the rest.
Columns and labels:
Assay in all cases: NCI-60 one-dose screen, 48 h (100 = growth as untreated, 0 = no growth, -100 = all killed)
NCI-H23 lung = details: 10 µM
NCI-H226 lung = details: 10 µM
HOP-62 NSCLC = details: 10 µM
NCI-H460 lung = details: 10 µM
HOP-92 NSCLC = details: 10 µM
NCI-H522 lung = details: 10 µM unless noted
A549/ATCC NSCLC = details: 10 µM
786-0 renal = details: 10 µM
COLO 205 colon = details: 10 µM

SMILES | growth (NCI-H23 lung) | growth (NCI-H226 lung) | growth (HOP-62 NSCLC) | growth (NCI-H460 lung) | growth (HOP-92 NSCLC) | growth (NCI-H522 lung) | growth (A549/ATCC NSCLC) | growth (786-0 renal) | growth (COLO 205 colon)
O=C(/C=C/c1ccccn1)c1ccccc1 | 83.8% | 86.1% | 93.8% | 26.5% | 78.3% | -75.6% (active) | 76.3% | 15.6% | 32%
CN(C)C(=S)SC(=S)N(C)C | 92.1% and 108% | 104% | 112% and 103% | 98.7% and 91.3% | 97.9% and 108% | 77.4% and 61.1% | 95.9% and 86.6% | 96.7% and 105% | 81.5% and 49.1%
CCN1/C(=C/C=C/C=C/c2sc3ccccc3[n+]2CC)Sc2ccccc21 | -22.8% (active) | 11.8% | -29% (active) | -69.7% (active) | -28.3% (active) | -57.6% (active) | -64.5% (active) | -57.6% (active) | -87.7% (active)
CCO/C=C1\SC(=S)N(c2cccc(O)c2)C1=O | 106% | 96.1% | 97.4% | 106% |  |  |  | 101% | 109%
O=C(O)COc1ccc(OCC(=O)O)cc1 | -0.769% (active) | -60.2% (active) | -15% (active) | -17.8% (active) | -3.9% (active) | -3.87% (active) |  | -9.28% (active) | 16%
CCN(CC)c1ccc(NC(C(=O)c2ccccc2)c2ccccc2)cc1 (configuration not stated) | 44.4% | 60.1% | 123% | 80.4% | 73.7% | 21.8% | 92.5% | -57.1% (active) | 20.5%
NC1=C(Cl)C(=O)c2ccccc2C1=O | 40.7% | 103% | 62.4% | 25.3% | 96.8% | 73.6% | 45% | 106% | 95.2%
CSC1SCC2C(=O)N(C)C(C(C)C)C(=O)OCC(NC(=O)c3cnc4ccccc4n3)C(=O)NC(C)C(=O)N(C)C1C(=O)N(C)C(C(C)C)C(=O)OCC(NC(=O)c1cnc3ccccc3n1)C(=O)NC(C)C(=O)N2C (configuration not stated) | -28.2% (active) | -5.57% (active) | -12.4% (active) | 4.33% (active) | -20.3% (active) | -16.1% (active) | -15.2% (active) | -10.6% (active) | -45.3% (active)
CS(=O)(=O)OC1CC(n2ccc(=O)[nH]c2=O)OC1COC(c1ccccc1)(c1ccccc1)c1ccccc1 (configuration not stated) | 106% | 104% | 106% | 112% |  | 86.1% | 101% |  | 
COc1ccc(CC(=O)c2ccc(O)cc2O)cc1 | 104% | 133% | 88.4% | 115% | 94.4% | 4.52% (active) | 109% | 96.5% | 207%
Cc1nc(N=C(N)N)nc2ccc3ccccc3c12 | 27.6% | 25.8% | -14% (active) | -44.4% (active) | -25.5% (active) | -35.1% (active) | 20.6% | 10.8% | -16.4% (active)

Source: PubChem BioAssay (NCI)
